Laboratory results published in PubChem BioAssay (NCI).
About 83,000 compounds went through this panel and 20% of them were active in at least one assay; those are over-represented in the sample as a whole.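 How to read the values: 0–100, growth inhibition (40 = 60% inhibited); 0, no net growth; -100 to 0, cell death (-40 = 40% of starting cells died; -100 = all dead).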 Calls of active or inactive are those of the source. How the source made its calls: active means growth percent below 10; inactive means the rest.

Assays:
Assay in all cases: NCI-60 one-dose screen, 48 h (100 = growth as untreated, 0 = no growth, -100 = all killed)
Conditions in all cases: 10 µM unless noted
[1] = test system: SR leukemia
[2] = test system: RPMI-8226 leukemia
[3] = test system: OVCAR-8 ovarian
[4] = test system: OVCAR-5 ovarian
[5] = test system: OVCAR-4 ovarian
[6] = test system: SK-OV-3 ovarian
[7] = test system: IGROV1 ovarian
[8] = test system: OVCAR-3 ovarian
[9] = test system: HS 578T breast
[10] = test system: NCI/ADR-RES ovarian

Measured: growth

O=S(=O)(Nc1ccccc1)c1ccc(C2CC3(Cl)C(Cl)=C(Cl)C2(Cl)C3(Cl)Cl)cc1 (stereo not given)
inactive: [1] 18.8% | [2] 13.8% | [3] 55.6% | [4] 60.1% | [5] 44% | [6] 76% | [7] 54.8% | [8] 26% | [9] 54.8% | [10] 24.1%

CNC(=O)c1c(NC(=O)c2ccc(C(F)(F)F)cc2)sc2c1CCC(=O)C2
active: [1] 3.07% | [2] -27% | [4] -44.7% | [5] -81.5% | [6] 0.374% | [7] -4.58% | [8] -6.89% | [10] -4.29%
inactive: [3] 14% | [9] 12.2%

O=C(Nn1c2c(sc1=Nc1ccccc1)C(=O)c1ccccc1C2=O)c1cc2ccc1CCc1ccc(cc1)CC2
inactive: [1] 61.1% | [2] 75.2% | [3] 62.2% | [4] 110% | [5] 69.4% | [6] 76.3% | [7] 48.8% | [8] 64.8% | [9] 78.9% | [10] 70.2%

C=C(C)[C@@H]1CC[C@]2(C(=O)NCCNCCN)CC[C@]3(C)[C@H](CC[C@@H]4[C@@]5(C)C/C(=C/c6ccncc6)C(=O)C(C)(C)[C@@H]5CC[C@]43C)[C@@H]12
inactive: [1] 95.4% | [2] 90.5% | [3] 101% | [4] 103% | [5] 89.9% | [6] 109% | [7] 87.6% | [8] 97.9% | [9] 86.7% | [10] 101%

C=C(C)[C@@H]1CC[C@]2(C(=O)OC)CC[C@]3(C)[C@H](CC[C@@H]4[C@@]5(C)C/C(=C/NC(N)=S)C(=O)C(C)(C)[C@@H]5CC[C@]43C)[C@@H]12
inactive: [1] 81.6% | [2] 69.6% | [3] 97.5% | [4] 118% | [5] 84.2% | [6] 97.7% | [7] 70.6% | [8] 88.5% | [9] 91.7% | [10] 104%

Brc1ccc2[nH]cc(-c3nonc3-c3c[nH]c4ccccc34)c2c1
inactive: [1] 28.1% | [2] 48.7% | [3] 47% | [4] 48.9% | [5] 46.1% | [6] 60.5% | [7] 43.6% | [8] 45.4% | [9] 52.8% | [10] 42.6%

COc1cc(CNS(=O)(=O)c2ccc(C)cc2)ccc1OCc1cn(-c2ccc(Br)cc2)nn1
inactive: [1] 100% | [2] 87.2% | [3] 102% | [4] 108% | [5] 97.3% | [6] 75.3% | [7] 103% | [8] 112% | [9] 95.6% | [10] 104%

OCCNCCCOc1ccc2ncnc(Nc3ccc(Oc4cccc(C(F)(F)F)c4)c(Cl)c3)c2c1
inactive: [3] 32.1% | [4] 72.8% | [6] 13.7% | [9] 34.2% | [10] 69.1%
active: [1] 5.48% | [2] -12.1% | [5] 5.48% | [7] -35% | [8] 3.15%

C#Cc1cccc(Nc2ncnc3ccc(-c4cncc(NS(C)(=O)=O)c4)cc23)c1
inactive: [2] 26.3% | [3] 37.1% | [4] 21.9% | [5] 52.1% | [10] 78.3%
active: [1] 7.86% | [6] 0.85% | [7] -12.4% | [8] 7.33% | [9] 6.13%

O=C1NCCC12CCN(c1c(Cl)cncc1-c1ccc(O)cc1)CC2
inactive: [1] 94.3% | [2] 85.5% | [3] 89.1% | [4] 83.6% | [5] 105% | [6] 85.4% | [7] 69.2% | [8] 104% | [9] 101% | [10] 91.8%

O=C(Cn1c(-c2ccc([N+](=O)[O-])cc2)nc2ccccc21)NNC(=O)c1cccnc1
inactive: [1] 75.9% | [2] 77.6% | [3] 85.1% | [4] 101% | [5] 96.5% | [6] 102% | [7] 63.3% | [8] 97.3% | [9] 101% | [10] 87.9%

CCCCC(=O)Nc1ncc(Cc2ccc(Cl)cc2)s1
inactive: [1] 33.5% | [2] 86.2% | [3] 84.9% | [4] 73.9% | [5] 80% | [6] 79.1% | [7] 66.5% | [8] 68.3% | [9] 72.9% | [10] 48.4%

O=C1/C(=C/c2ccc(Cl)cc2)COc2ccc(O)cc21
active: [1] 5.45% | [2] -31.8%
inactive: [3] 77.8% | [4] 88.7% | [5] 84% | [6] 132% | [7] 78.6% | [8] 75.5% | [9] 83.1% | [10] 88.7%

COc1ccc(C(=O)Nc2cccc(C3CC(=O)c4c(cc(OC)c(OC)c4OC)O3)c2)cc1 (stereo not given)
inactive: [1] 13.3% | [2] 11.2% | [3] 17.7% | [4] 46% | [5] 43.5% | [6] 20.6% | [7] 36%
active: [8] 1.51% | [9] 5.72% | [10] 8.74%
